From PubChem BioAssay AID1159580 (chemical genetic matrix, 2015)
The whole screen tested about 5,500 compounds, of which about 2,000 (36%) were called active. Inconclusive results (about 18%) are left out. No stated cut-off is given here; in the data, active means normalized growth mostly below about 0.91 (no sharp cut-off); inconclusive means no clear call, values can overlap the other calls; inactive means mostly above about 0.92. Some of the results follow.

Test: chemical genetic growth profiling, strain panel (AID 1159580);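 further: tested at 20 µM; growth read once vehicle control cultures reached saturation at 30 °C; 1 = growth at the plate median or of vehicle wells; lower values mean less growth of the strain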
Conditions: S. cerevisiae deletion strains, growth OD

Measured: normalized growth

CS(=O)(=O)c1sc(C(=O)Sc2ccc(Cl)cc2)c2c1C=CCC2
active: locus YAR019C, strain CDC15, active compounds read low 0.857 | locus YBL105C, strain PKC1, active compounds read low 0.868 | locus YBR135W, strain CKS1, active compounds read low 0.855 | locus YBR136W, strain MEC1, active compounds read low 0.867 | locus YBR160W, strain CDC28, active compounds read low 0.873 | locus YDL017W, strain CDC7, active compounds read low 0.881 | locus YDL028C, strain MPS1, active compounds read low 0.88 | locus YDL108W, strain KIN28, active compounds read low 0.866 | locus YDL132W, strain cdc53, active compounds read low 0.848 | locus YDL214C, strain PRR2, active compounds read low 0.42 | locus YDR052C, strain DBF4, active compounds read low 0.903 | locus YDR054C, strain cdc34, active compounds read low 0.771 | locus YDR226W, strain ADK1, active compounds read low 0.869 | locus YDR477W, strain SNF1, active compounds read low 0.339 | locus YER123W, strain YCK3, active compounds read low 0.368 | locus YER133W, strain GLC7, active compounds read low 0.416 | locus YFL009W, strain cdc4, active compounds read low 0.857 | locus YFL029C, strain CAK1, active compounds read low 0.853 | locus YFR003C, strain YPI1, active compounds read low 0.881 | locus YFR019W, strain FAB1, active compounds read low 0.327 | locus YFR028C, strain CDC14, active compounds read low 0.871 | locus YGR040W, strain KSS1, active compounds read low 0.437 | locus YGR052W, strain FMP48, active compounds read low 0.492 | locus YGR092W, strain DBF2, active compounds read low 0.174 | locus YHR030C, strain SLT2, active compounds read low 0.374 | locus YHR079C, strain IRE1, active compounds read low 0.349 | locus YHR082C, strain KSP1, active compounds read low 0.511 | locus YHR205W, strain SCH9, active compounds read low 0.206 | locus YIL147C, strain SLN1, active compounds read low 0.886 | locus YJL095W, strain BCK1, active compounds read low 0.369 | locus YJL157C, strain FAR1, active compounds read low 0.358 | locus YJR016C, strain ILV3, active compounds read low 0.862 | locus YJR066W, strain TOR1 (second series), active compounds read low 0.103 | locus YJR066W, strain TOR1, active compounds read low 0.353 | locus YKL048C, strain ELM1, active compounds read low 0.532 | locus YKL067W, strain YNK1, active compounds read low 0.428 | locus YKL101W, strain HSL1, active compounds read low 0.371 | locus YKL193C, strain SDS22, active compounds read low 0.845 | locus YKL203C, strain TOR2, active compounds read low 0.379 | locus YLR113W, strain HOG1, active compounds read low 0.3 | locus YLR133W, strain CKI1, active compounds read low 0.423 | locus YLR403W, strain SFP1, active compounds read low 0.217 | locus YML070W, strain DAK1, active compounds read low 0.397 | locus YMR001C, strain CDC5, active compounds read low 0.836 | locus YMR205C, strain PFK2 (second series), active compounds read low 0.458 | locus YMR277W, strain FCP1, active compounds read low 0.838 | locus YNL006W, strain LST8, active compounds read low 0.873 | locus YNL020C, strain ARK1, active compounds read low 0.39 | locus YNL161W, strain CBK1, active compounds read low 0.862 | locus YNL183C, strain NPR1, active compounds read low 0.418 | locus YNL207W, strain RIO2, active compounds read low 0.842 | locus YNL222W, strain SSU72, active compounds read low 0.856 | locus YNL307C, strain MCK1 (second series), active compounds read low 0.221 | locus YOL078W, strain AVO1, active compounds read low 0.839 | locus YOL136C, strain PFK27, active compounds read low 0.375 | locus YOR061W, strain CKA2, active compounds read low 0.256 | locus YOR119C, strain RIO1, active compounds read low 0.527 | locus YOR231W, strain MKK1, active compounds read low 0.353 | locus YOR329C, strain SCD5, active compounds read low 0.876 | locus YPL031C, strain PHO85, active compounds read low 0.308 | locus YPL153C, strain RAD53, active compounds read low 0.279 | locus YPL204W, strain HRR25, active compounds read low 0.286 | locus YPL209C, strain IPL1, active compounds read low 0.854 | locus YPL256C, strain CLN2, active compounds read low 0.521 | locus YPR025C, strain CCL1, active compounds read low 0.863 | strain TSCII, active compounds read low 0.841
inactive: locus YDL101C, strain DUN1, active compounds read low 0.92 | locus YJL128C, strain PBS2, active compounds read low 0.894 | locus YPR106W, strain ISR1, active compounds read low 0.928 | locus YPR111W, strain DBF20, active compounds read low 0.929 | strain NNK1, active compounds read low 0.907
